SMILES strings stand for the structures. The whole screen tested about 65,000 compounds, of which about 2,100 (3.2%) showed an effect of 50% or more. The median lay at about -52%. The list comes from a sample in which strong results are over-represented; it also holds similar structures and randomly drawn compounds.

The subject of the experiment is Plasmodium falciparum. Briefly: Screen against P. falciparum Asexual Blood Stage (ABS), at 5uM. The class given is functional, Dd2. Particulars: tested at 5 uM.
In the case of `O=C(C1CCOCC1)N1C[C@@H]2CC[C@H]1CN(Cc1ccncc1)C2`, the INHIBITION is reported as -111%. As for `O=C(c1ccco1)N1CCN2C[C@H](OCc3cccnc3)C[C@H]2C1`, the figure is -180%; as for `c1cncc(COC[C@H]2CC[C@H]3[C@H](CCN3Cc3nccs3)O2)c1`, -35.5%; as for `CO[C@H]1CN(Cc2ccc(C)o2)[C@@H]2CCCO[C@H]12`, 11.8%.

As for `CC(C)CN1CCCC2(CCN(c3ccccn3)C2)C1` (stereo not drawn), the INHIBITION is given as 71.2%.

Take `Cc1cnc(N2CC3(CCN(Cc4cccnc4)C3)C2)nc1`: the INHIBITION is given as 12.1%.

Regarding `CN1CCC2(COCc3cnc(-c4ccccc4)nc32)C1` (stereo not drawn), the INHIBITION turned out to be -45%. In the case of `COc1ncccc1CN1CC[C@H]2O[C@@H](c3nnc(C)o3)CC[C@H]21`, the INHIBITION is given as -71.9%. On to `CCOc1c(Br)cc(C2c3c(n[nH]c3C)N=C3COC(=O)C32)cc1OC` (stereo not drawn), for which the INHIBITION worked out at 81.1%. Regarding `NC1(c2nc(-c3ccccc3)cc(=O)[nH]2)CCCCC1`, the INHIBITION was -0.415%. To `Cc1nnsc1CN1C[C@@H]2CC[C@H]1CN(Cc1ccccn1)C2` belongs -2.06%; to `Cc1ccc(N2C[C@H]3CCN(Cc4ccncc4)C[C@H]3C2)nn1`, -4.71%. As for `Cn1cnc(S(=O)(=O)N2C[C@H]3CN(Cc4ccccn4)C[C@H]3C2)c1`, the figure is -85.5%. With `Cc1noc(C)c1CN1C[C@@H]2CN(C(=O)c3cnccn3)C[C@@H]2C1`, the INHIBITION was determined as -43.4%.

Turning to `c1cc(NC2CC3(CCN(Cc4cscn4)C3)C2)ncn1` (stereo not drawn), the INHIBITION is given as -13.3%.

`Cc1ccc(C(=O)N2CC[C@H]3[C@H]2CCN3CC2CCOCC2)cn1`: the INHIBITION was -131%. As for `Fc1cnc(N2CCCC3(CCN(Cc4nccs4)C3)C2)nc1` (stereo not drawn), the figure is 25.5%; as for `CCc1ccc(CN2CC[C@@H]3NC(=O)CC[C@@H]32)o1`, 11.1%. Turning to `O=S1(=O)N(c2ccccc2)C[C@@H](O)[C@]12CCNC2`, the INHIBITION is reported as -3.43%. To `c1ccc(CNc2ncc(CN3CC[C@@H]4CC[C@H](C3)N4)cn2)cc1` belongs -65%; to `CC(Nc1nc(-c2ccncc2)nc2c1CCNC2)c1ccccc1` (stereo not drawn), 71.5%. For the compound `O=S(=O)(C1CC1)N1CCC2(CCCN(Cc3ccccn3)C2)CC1`, the INHIBITION is given as -22.4%. To `COc1cc(C(=O)NCC2(N(C)C)CCN(C)CC2)c2ccccc2n1` belongs 73.6%. To `CC(C)CN1CCCC2(CCN(c3ccc(C#N)cn3)C2)C1` (stereo not drawn) belongs 9.73%; to `CC(C)N1CCCC(Cc2nccnc2Cl)C1` (stereo not drawn), -59.8%; to `Cc1noc(C)c1CN1CC[C@H]2C[C@H](c3nccs3)O[C@@H]2C1`, -8.14%.

Consider `CCCN(CCN(C)C)C(=O)Cc1cn2ccsc2n1`, for which the INHIBITION is -76.3%. As for `CC(C)CNC(=O)N1CCOC2(CCNCC2)C1`, the figure is -53.6%.

The values are drawn from ChEMBL document CHEMBL4513216, “Probing the Open Global Health Chemical Diversity Library for Multistage-Active Starting Points for Next-Generation Antimalarials” (ACS Infect Dis, 2020).
